A selection: hits, their analogues and other compounds. The true share with any hit is near 19%.
DT40 TDP1 no CPT: qHTS for Inhibitors of human tyrosyl-DNA phosphodiesterase 1 (TDP1): qHTS in cells in absence of CPT; DT40 Tdp1-/- hTDP1 cells, no CPT, ATP luminescence, 48 h; Potency, µM (top dose mostly 46.2 µM), for inactives: at the top dose activity change, negative = growth inhibition, actives largely listed as inhibitors; 420,000 compounds, 15% hits; note: potency is the fitted concentration of half-maximal effect; nearly all actives have a fitted effect of over 55% in size
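Luminescent ATP content (CellTiter-Glo) served as the growth readout. Knockout chicken DT40 cells expressing human TDP1 were exposed to compounds without camptothecin for a minimum 48 hr at 37 °C.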
TDP1 cell CPT: DT40-hTDP1 cell growth loss with CPT; AID 686979; 420,000 compounds, 12% hits; Potency, µM (highest dose often 46.2 µM), for the others: at the top dose activity change, negative = growth inhibition, actives largely listed as inhibitors; chicken DT40 Tdp1-/-;hTDP1 cells + 20 nM CPT, ATP luminescence, 48 h; note: potency is the fitted concentration of half-maximal effect; nearly all actives have a fitted effect of over 55% in size
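Cell growth measured by CellTiter-Glo luminescence after a minimum 48 h, 37 C compound exposure with 20 nM CPT in Tdp1-knockout DT40 cells stably expressing hTDP1, seeded 400/well; qHTS titration format.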
HT1080 IDH1KD tx: kills HT-1080 cells with IDH1 knockdown. 360,000 compounds, 2% hits. HT-1080 IDH1 knockdown viability, ATP luminescence, 48 h. Potency, µM (top dose mostly 46.1 µM), for inactives: at the top dose activity, negative = toxicity, most hits filed as cytotoxic;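 note: potency is the fitted concentration of half-maximal effect; 0% = DMSO wells and -100% = cell-free medium wells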
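Luminescent ATP read-out (CellTiter-Glo, 10 min at room temperature) after 48 h compound exposure at 37 °C gave viability of IDH1-knockdown HT-1080 cells. Activity was normalised to DMSO and cell-free wells, then fitted as concentration-response curves.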
IL1B secr inh: blocks inflammasome-driven IL-1 beta release | THP-1 LPS/ATP IL-1B secretion, AlphaLISA, 16 h; active compounds read low | activity change, % at 57.5 µM | 360,000 compounds, 4.7% hits | AID 743279; in the data active = activity change below about -50%; inconclusive = mostly about -30% to -49%
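Secreted IL-1B measured by AlphaLISA bead assay after 16 h compound exposure of THP-1 cells; compounds (final up to 57.5 uM) added 1 h before LPS (250 ng/mL) and ATP (1.25 mM) stimulation; lower signal means less secretion.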
HT1080-NT tox: kills 2HG-producing HT-1080-NT fibrosarcoma cells; HT-1080-NT fibrosarcoma viability, CellTiter-Glo ATP luminescence, 48 h; 360,000 compounds, 1.6% hits; Potency, µM (doses to about 46.1 µM), for the others: at the highest dose activity, negative = less viability, most hits filed as cytotoxic;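 note: NT is the 2HG producing partner of a matched IDH1 knockdown line; potency is the fitted concentration of half-maximal effect; 0% = DMSO-treated cells and -100% = media-only wells without cells; nearly all actives have a fitted effect of over 55% in size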
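Viability of the 2HG-overproducing fibrosarcoma line after 48 hours of compound exposure at 37 degrees C was determined by luminescence with CellTiter-Glo, and concentration-effect curves were then fitted and categorized.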
* = called active by the depositor; ? = inconclusive; nt = no result given. Unless noted, calls come from the whole dose curve; as a rule, active = well fitted curve in the direction sought with a large enough effect; inconclusive = small, poorly fitted or top-dose-only effect, or another doubt; inactive = no such curve, though single readings can be large; an effect the other way counts as inactive or inconclusive. Unless noted, % is set by controls: 0 for no effect and ±100 for the full control effect.

SMILES	DT40 TDP1 no CPT	TDP1 cell CPT	HT1080 IDH1KD tx	IL1B secr inh	HT1080-NT tox
CCCCNC(=O)C1CCC(CNS(=O)(=O)c2c(C)cc(C)cc2C)CC1 (configuration not stated)	?	?	0.0%	-11.9	-5.1%
COc1ccccc1CNC(=O)c1cnc2sc(N3CCCCC3)nn2c1=O	23.1µM*	?	nt	nt	nt
CC1CCCCN1C(=O)CSc1c2c(nc3cc(Cl)ccc13)CCCC2 (configuration not stated)	18.4µM*	?	nt	nt	nt
C=C1CCC2C(C)(C)[C@H](O)CC[C@@]2(C)[C@@H]1COc1cc(=O)oc2ccccc12 (some centres not stated)	?	?	?	-13.1	?
COc1ccccc1N1CCN(C(c2ccccc2)c2nnc(-c3ccccc3Cl)o2)CC1 (configuration not stated)	?	29.1µM*	nt	nt	nt
Cc1cc(C)cc(NC(=O)c2cc(S(=O)(=O)N3CCC(C)CC3)cn2C)c1	-18.0%	-13.9%	nt	nt	nt
OCC1OC(n2cnc3c(SCc4ccccc4)ncnc32)C(O)C1O (configuration not stated)	?	?	23.1µM*	17.1	7.31µM*
O=C(NCc1ccccc1)N1CCN(c2ccc(Cl)c(Cl)c2)CC1	5.8µM*	18.4µM*	?	39.2	?
C=C1C(=O)O[C@@H]2C3OC3(C)CC/C=C(\C)CC[C@@H]12 (some centres not stated)	10.6µM*	10.6µM*	nt	nt	nt
O=S(=O)(Cc1ccc(Cl)cc1)c1ccccc1-c1nnc(-c2ccccc2)o1	?	?	-11.7%	10.3	2.1%
CCc1ccc(NC(=O)N(Cc2c[nH]c3ccccc23)C2CCCCCC2)cc1	7.31µM*	20.6µM*	nt	nt	nt
COC1=C/C(=C/c2c(O)c(C#N)c3ccccn23)C=CC1=O	-1.0%	-25.3%	0.4%	62.9	0.0%
COc1ccc(C(=O)CC(=O)c2ccccc2)cc1	?	-16.6%	-16.9%	-13.1	-11.7%
COc1ccc2c(c1)[C@H]1[C@H](CO2)[C@H](c2ccccc2)[C@]2(C)C(=O)Nc3cc(F)ccc3C(=O)N12	18.4µM*	?	?	?	?
COCCCN=C1NN=C(c2cc(C)n(-c3ccccc3)c2C)CS1	16.4µM*	?	12.8%	39.2	6.6%
CC(=O)Oc1ccccc1Cn1c(C)c(C(=O)NCc2cccc(Cl)c2)sc1=O	?	?	?	-25.4	?
COc1ccc(NC(=O)Cn2c(=O)n(Cc3nc(C)no3)c(=O)c3cc4c(cc32)OCO4)cc1	?	-19.5%	nt	nt	nt
CCN(C(=O)COC(=O)CCC(=O)c1ccc(Cl)cc1)c1c(N)n(Cc2ccccc2)c(=O)[nH]c1=O	23.1µM*	18.4µM*	-3.7%	-7.0	2.9%
O=C1CCCCCN1CP(=O)(O)CN1CCCCCC1=O	-1.6%	6.2%	19.0%	9.6	7.1%
CS(=O)(=O)N1CCC2(CC1)CN(c1ccccn1)C2	-14.7%	6.1%	nt	nt	nt
Cc1ccc(Cl)cc1NCN1C(=O)c2ccccc2C1=O	1.5%	-1.1%	-6.1%	12.3	1.4%
C[n+]1nc(Nc2ccccc2)sc1-c1ccc(O)cc1	-28.7%	?	2.8%	-14.6	?
O=C(Oc1cccc2cccnc12)c1ccc(Br)o1	-18.3%	-10.0%	13.4%	13.2	18.0%
CC1Sc2ccc(S(=O)(=O)NCCc3ccc(S(N)(=O)=O)cc3)cc2NC1=O (configuration not stated)	-5.6%	-27.2%	-7.6%	10.4	-5.8%
Cc1ccccc1S(=O)(=O)NC(=O)C1(C)CCN1C(=O)CC(c1ccccc1)c1ccccc1 (configuration not stated)	5.8µM*	5.8µM*	-0.9%	26.4	5.5%
N#CCCn1c(=O)c(-c2ccc(Cl)cc2)nc2cnc(Oc3ccccc3)nc21	17.2%	16.5%	nt	nt	nt
COC(=O)[C@@H](N)Cc1ccc(O)c(O)c1	?	26.6µM*	7.7%	45.1	2.1%

Source: PubChem
